Source: PubChem (National Center for Advancing Translational Sciences (NCATS))
Rows were chosen to be rich in hits. Some 5.7% of all compounds tested hit in one or more screens of this group.
GLP-1R inv ag: qHTS of GLP-1 Receptor Inverse Agonists (Inhibition Mode) | AID 624417, 2012 | Potency, µM (highest dose often 38.3 µM), for the others: at the highest dose activity change, negative = inhibition, actives largely listed as inhibitors | Glucagon-like peptide 1 receptor (Homo sapiens), P43220 | HEK293 GLP-1R CRE-luciferase, luminescence, 24 h; GLP-1R form is constitutively active | 1.6% of 410,000 active; also: potency is read from the fitted curve at half-maximal effect; % is scaled to controls: 0 for no effect and ±100 for the full control effect; nearly all actives have a fitted effect of over 55% in size
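Readout was luciferase luminescence, measured 12 min after detection reagent at room temperature. Beforehand, GLP-1R reporter HEK293 cells had sat 12 h, then received compounds for 24 hr at 37 deg C.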
ClpP mod: qHTS Assay for Activators of ClpP; purified B. subtilis ClpP, FRET peptide cleavage, 20 min; Potency, µM (highest dose often 57.5 µM), inactives show top-dose activity change, negative = active; 1.9% of 340,000 active; AID 651965, 2013; active = well fitted falling curve with a large enough effect; inconclusive = small, poorly fitted or top-dose-only effect; inactive = no such curve, though single readings can be large or run the other way; also: potency is read from the fitted curve at half-maximal effect; the source files actives as falling curves though it sought activators and does not explain the sign; nearly all actives have a fitted effect of over 65% in size
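FRET quenching reversal measured ClpP activation: 10 microg/mL B. subtilis ClpP at pH 8 with the FRET-FV decapeptide, read at 430 nm after 320 nm excitation. The 20-min minus 0-min signal was scaled between DMSO/no-enzyme wells and ADEP (5.8 microM final).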
HEK293 tox: qHTS of GLP-1 Receptor Inverse Agonists: Cytotox Screen | 0.13% of 410,000 active | HEK293 cAMP-luciferase reporter cells, luminescence, 24 h | Potency, µM (highest dose often 38.3 µM), without a hit: at the top dose activity change, negative = inhibition, most hits filed as inhibitors;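 also: loss of luciferase light is scored as toxicity; potency is read from the fitted curve at half-maximal effect; % is scaled to controls: 0 for no effect and ±100 for the full control effect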
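Step one: seed cells (200 cells/uL, DMEM with 10% Nu serum, 1% pen-strep). Step two: 12-hour incubation at 37 deg C. Step three: pin 23 nL compound, incubate 24 hr. Step four: add luciferase reagent, read luminescence 12 min later.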
DRD3 agonist: qHTS of D3 Dopamine Receptor Agonist: qHTS; D(3) dopamine receptor (Homo sapiens), P35462; D3R DiscoveRx beta-arrestin cells, luminescence, 90 min; max activation, %; 0.58% of 410,000 active; in the data active = max activation above about 30%; also: 0% is about no effect
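Cells at 1500/well, incubated overnight, then treated with pinned compounds (dopamine as control) for 90 min at 37 degrees C. DiscoveRx reagent added for 30 - 60 minutes at room temperature; luminescence read.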
GLP1R ag: qHTS of GLP-1 Receptor Agonists | HEK293 GLP-1R CRE-luciferase, luminescence, 4-6 h; cells express a hypersensitive GLP-1R form | Potency, µM (highest dose often 45.6 µM), for the others: top-dose activation, hits mostly activators | 0.007% of 380,000 active; also: potency is read from the fitted curve at half-maximal effect; % of control where 0% means no effect
D3 antag: qHTS of D3 Dopamine Receptor Antagonist: qHTS; D(3) dopamine receptor (Homo sapiens), P35462; D3R cells, DiscoveRx beta-arrestin luminescence, antagonist mode; active compounds read low; max response, negative = inhibition, %; 2.5% of 360,000 active; AID 652054, 2013; in the data active = max response below about -50%; inconclusive = no clear call, values can overlap the other calls; also: % is scaled to controls: 0 for no effect and ±100 for the full control effect
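Cells plated overnight at 1500 cells/well, then exposed to library compounds with dopamine controls for 90 minutes at 37 degrees C. DiscoveRx reagent added for 30–60 minutes at room temperature; luminescence read, quantitative HTS format.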
An asterisk follows results filed as active; ? = inconclusive; . = no result given; ! = not confirmed by another sample; [ ] = another dose, or the depositor's remark. Unless noted, calls follow the shape of the dose curve; as a rule, active = well fitted curve in the direction sought with a large enough effect; inconclusive = small, poorly fitted or top-dose-only effect, or another doubt; inactive = no such curve, though single readings can be large; an effect the other way counts as inactive or inconclusive.

SMILES	GLP-1R inv ag	ClpP mod	HEK293 tox	DRD3 agonist	GLP1R ag	D3 antag
COCCCN1C2=C(C(=O)CC(C)(C)C2)C(c2ccc(OC)c(OC)c2)C2=C1CC(C)(C)CC2=O	19.6%	-4.7%	-16.5%	1.9	8.5%	1.0
Cc1ccc(S(=O)(=O)N2CCN(c3ccccc3)CC2)cc1C(N)=O	8.3%	.	-7.7%	34.5*	8.4%	19.5
COc1ccccc1C(=O)Nc1ccc(N2CCN(Cc3ccccc3)CC2)cc1	11.2µM*	1.0%	-7.4%	-6.7	-2.2%	11.6
CCOC(=O)C1CCCN(Cc2cc(Br)ccc2OC)C1 (configuration not stated)	0.0%	0.2%	-8.0%	-9.6	-5.1%	-60.4*
CC(=O)NC(c1ccccc1)c1nc(-c2cccc(C#N)c2)cs1 (configuration not stated)	18.5%	-3.0%	9.6%	-6.2	16.5%	0.0
CCOC(=O)c1cc(-c2ccccc2)n(CC(=O)N(C)c2ccc(OC)cc2)c1C	?	-0.1%	-2.1%	-21.8	.	.
COc1ccc(CCCc2nnc(SCC(=O)Nc3cc(F)ccc3C)o2)cc1	1.8%	0.2%	-3.1%	-9.2	.	.
Cc1cc(-c2ccc(F)cc2)nc2cc(C(N)=O)nn12	30.0%	?	2.1%	-16.3	4.6%	-75.9*
Nn1c(Cc2ccccc2)nc2ccccc2c1=O	-17.1%	-0.3%	-3.7%	-16.2	-2.6%	?
CCC1=NN(C(=O)c2ccc(Cl)cc2)C(O)(c2ccccc2)C1 (configuration not stated)	?	0.7%	-19.8%	-4.7	-0.3%	-11.2
COc1cc(OC)c(NC(=O)Cn2c(SCc3ccccc3F)nc3cccnc32)cc1Cl	6.8%	-3.1%	-4.6%	6.3	.	.
Cc1ccccc1-n1c(SCc2csc(Nc3ccccc3)n2)nnc1-c1cccnc1	?	-0.5%	-10.6%	-6.8	9.8%	16.7
CCOC(=O)N1CCN(C(=O)Nc2ccc3nccnc3c2)CC1	7.0%	-10.6%	7.2%	5.3	-1.2%	16.1
CCOC(=O)c1c(-c2ccc(C)o2)csc1NC(=O)COC(=O)c1cccs1	-5.0%	-25.7%	10.5%	0.9	0.0%	0.0
O=C(NC1CCC(C(=O)O)CC1)OCc1ccccc1 (configuration not stated)	-9.9%	-0.3%	4.6%	6.4	0.1%	3.9
CCOC(=O)C1=C(C)NC(C)=C(C(=O)OCC)C1c1sccc1C	7.94µM*	-4.3%	-18.0%	-4.9	4.3%	-10.0
COc1ccc(CCC(=O)N2c3ccccc3N=C(c3ccc(C(F)(F)F)cc3)C2C(=O)NC(C)(C)C)cc1 (configuration not stated)	4.47µM*	?	25.8%	-2.8	.	-0.8
CC(C)N(Cc1ccccc1)C(=O)CN1C(=O)CSc2ccc(S(=O)(=O)N3CCCC3)cc21	-14.3%	-0.8%	-8.4%	-10.3	.	.
O=C(O)c1c(Cl)c(Cl)c(Cl)c(Cl)c1-c1c2cc(I)c(=O)c(I)c-2oc2c(I)c(O)c(I)cc12	.	.	.	-25.8	-0.4%	.
CCOC(=O)c1sc2nc(CC(=O)OC)nc(NCC(=O)OC)c2c1C	0.0%	20.0%	0.5%	0.5	4.7%	-12.1
Cc1ccc2c(c1)N(C(=O)N1CCC(C(=O)Nc3cccc(F)c3)CC1)CCO2	-25.0%	0.2%	-4.8%	8.4	.	.
COc1ccccc1N=CC=C1OC(C)(C)C(C)(C)O1	2.24µM*	.	15.7%	1.0	-0.2%	0.0
COc1ccc(N2CC3=C(C2=O)C(c2ccc(Br)cc2)NC(=O)N3C)cc1 (configuration not stated)	-19.7%	-1.7%	-5.7%	5.2	-1.1%	.
COc1cc(CNc2ccc3[nH]c(=O)[nH]c3c2)cc(Br)c1OCc1ccc(F)cc1	16.8%	?	-8.0%	32.9*!	16.6%	13.5
O=C(CCCc1ccccc1)c1ccccc1	-21.7%	.	5.0%	2.6	7.3%	-2.9
SMILES	GLP-1R inv ag	ClpP mod	HEK293 tox	DRD3 agonist	GLP1R ag	D3 antag
CC1(C)Cc2[nH]c(=O)c(C#N)cc2CS1	4.2%	14.1µM*	-4.5%	0.4	-11.2%	0.6
C=CCC[C@H](Cc1ccc(F)cc1)C(=O)OC[C@@H](Cc1c[nH]c2ccccc12)NC(=O)[C@@H](CC=C)CC(=O)N[C@@H](CO)Cc1ccccc1	7.08µM*	-3.2%	?	-1.8	2.6%	-19.7
CCN1CSC(=S)N(Cc2ccccc2)C1	?	.	?	2.8	-1.4%	-24.1
CCOc1ccc2c(c1)c(=O)c(C(=O)c1ccc(CC)cc1)cn2CC(=O)Nc1ccccc1OC	1.6%	-1.3%	-0.4%	-6.1	-0.6%	.
N#C/C(=C(/O)COC(=O)c1ccc2c(c1)OCCO2)c1nc2ccccc2[nH]1	?	-2.1%	-34.4%	-2.4	-12.0%	-62.1*
COc1cccc(C(=O)NC(=S)Nc2ccccc2N2CCCC2)c1	5.01µM*	.	?	-12.5	25.0%	-12.1
COc1ccccc1N1CCN(C(=O)c2ccccc2Oc2ccccc2)CC1	8.91µM*	0.6%	-5.6%	-3.8	3.2%	23.9
O=C(COC(=O)c1c(F)cccc1F)NC(=O)NCc1ccccc1	4.5%	0.9%	5.4%	-4.0	-2.6%	?
O=C(OCc1nc2ccccc2[n+]([O-])c1C(=O)c1ccccc1)c1cccnc1	-4.8%	0.2%	13.5%	2.0	1.8%	-54.7*
COc1ccc(C(=O)c2ccc(Cl)cc2)c2ccccc12	10µM*	-3.1%	-10.2%	-16.4	0.4%	-23.2
CN(C)CCCN(C(=O)c1ccc(C(=O)c2ccccc2)cc1)c1nc2ccc(F)cc2s1	?	-1.2%	?	-3.0	0.9%	?
COc1ccccc1-c1cc(C(=O)N/N=C/c2ccoc2)c2ccccc2n1	7.0%	0.5%	5.7%	-7.6	1.9%	-50.7*
CCN(CC)CCCN(c1ccccc1)C1Cc2ccccc2C1	.	.	.	-7.5	-2.0%	.
COC(=O)[C@]12CCCCC=C1N(Cc1ccc(Cl)cc1Cl)C(=O)[C@H](CC(=O)NCc1cccc(C(F)(F)F)c1)C2	?	-0.6%	-17.7%	-2.4	-6.8%	-10.1
CSc1ccc(CCNC(=O)C(C)n2c(C)c3cnn(-c4ccccc4)c(=O)c3c2C)cc1 (configuration not stated)	?	-0.3%	-4.2%	-16.6	.	.
